# Test results as given in PubChem BioAssay (NCI).
# “And” between values parts separate entries of the source, which are not always exact repeats. Equal entries are not always repeated. The panel holds about 83,000 compounds, 20% with a hit somewhere; the sample as a whole holds those more often.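 Plates (96-well) were seeded with cells, treated with compound at one concentration, and incubated for 48 hours before percent growth was determined.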 The source made the active and inactive calls.
# Test system: NCI-H322M lung
# Assay: NCI-60 one-dose screen, 48 h (100 = growth as untreated, 0 = no growth, -100 = all killed)
# Details: 10 µM unless noted
# Procedure: Growth inhibition of the NCI-H322M human Non-Small Cell Lung tumor cell line is measured as a screen for anti-cancer activity. Cells are grown in 96 well plates and exposed to the test compound for 48 hours. Compounds are tested at a single concentration, which is 10^-5 M for most compounds. The reported endpoint is percent growth (GI% or GIPRCNT), where numbers from 0 - 100% represent growth inhibition, and numbers from -100% - 0 represent cell death. For example, a value of 40 represents 60% growth inhibition. A value of 0 means no net growth occurred over the course of the experiment. A value of -40 indicates 40% of cells at the beginning of the experiment died by the end of the experiment. A value of -100 means all cells are dead at the end of the experiment.
# NCI-60 Human Tumor Cell Lines Screen was performed using the standard one-dose NCI protocol, which is described in more detail at https://dtp.cancer.gov/discovery_development/nci-60/default.htm.
# Compounds with GIPRCNT values below 10 were considered active. Activity score was based on GIPRCNT using the following formula: […]
# Score is 0 for GIPRCNT values of 100 or above, 50 for GIPRCNT values of 0, and 100 for GIPRCNT values of -100.
row,Structure (SMILES),growth
1,Cc1ccc2nc(COc3ccc(C(=O)NNC(=O)Nc4ccc(Cl)c(C(F)(F)F)c4)cc3)[nH]c2c1,22.3% (inactive)
2,O=c1c(-c2nc(-c3ccccc3)c(-c3ccccc3)[nH]2)coc2ccc(F)cc12,73.1% (inactive)
3,COc1cc(/C=C/C(=O)c2ccc(S(=O)(=O)NCCNc3nc(N(C)C)nc(N4CCOCC4)n3)cc2)cc(OC)c1OC,57.2% (inactive)
4,COc1ccc(C(=O)NNC(=O)CSc2nc3sc4c(c3c(=O)n2-c2ccc(Cl)cc2)CCCC4)cc1,73.5% (inactive)
5,CCC(=O)c1cc(C(=O)OC)c2ccc3c4ccccc4ccc3n12,93.5% (inactive)
6,Cc1ccc(Cl)cc1NC(=O)Nc1nc2ccc([N+](=O)[O-])cc2s1,-6.17% (active)
7,Cc1nn(-c2ccccc2)c2nc(C)n(C(=O)N/N=C/c3cccc([N+](=O)[O-])c3)c(=O)c12,91.7% (inactive)
8,CCCCCCCCc1ccc(C(=O)Nc2cccc(O)c2)cc1,95.9% (inactive)
9,Cc1ccc(C(=O)Nc2cc(-n3ccnc3C)cc(C(F)(F)F)c2)cc1C#Cc1cnc2cccnn12,21% (inactive)
10,O=C(O)CC1S/C(=N/N=C/c2nc3ccccc3s2)NC1=O (stereo not given),106% (inactive)
11,CCc1ccccc1-c1nc(CN[C@@H]2C[C@@H]3C[C@H]([C@H]2C)C3(C)C)c(C)o1,-92.5% (active)
12,CC(=O)C[n+]1cccc2c3ccccc3ccc21,89.7% (inactive)
13,O=C(CSc1nnc(-c2ccc(-c3nc4ccccc4[nH]3)cc2)o1)Nc1ccc(Cl)cc1,61.5% (inactive)
14,CCCCNc1ccc2c3c(cccc13)C(=O)N(c1cccc(-c3nn(-c4ccccc4)cc3-c3nc4ccccc4s3)c1)C2=O,104% (inactive)
15,COc1cc(CNC(=O)C[C@H](C)CCC=C(C)C)ccc1OCc1cn(-c2ccc(Cl)cc2Cl)nn1,95.2% (inactive)
16,COc1ccc(Nc2nnc(-c3c[nH]c4ccccc34)o2)cc1,89.8% (inactive)
17,CN(C)c1nc(NCCNS(=O)(=O)c2ccc(C(=O)/C=C/c3ccccc3)cc2)nc(N2CCOCC2)n1,96.9% (inactive)
18,Nc1cccc(-n2c(COc3ccc(I)cc3)nc3ccccc32)c1,94.4% (inactive) and 96.2% (inactive)
19,OCCn1cc(-c2nc3ccc4[nH]ncc4c3c3c2CCCC3)cn1,68.5% (inactive)
20,CN(C(=O)CN1C(=O)/C(=C/c2ccco2)SC1=S)C1CCS(=O)(=O)C1 (stereo not given),99.3% (inactive)

row,Structure (SMILES),growth
1,COc1cc(CNC(=O)C[C@H](C)CCC=C(C)C)ccc1OCc1cn(-c2ccc(Br)cc2)nn1,99.6% (inactive)
2,O=c1[nH]c2ccccc2cc1COc1ccc(Nc2nccc(-c3ccc(Cl)cc3)n2)cc1,107% (inactive)
3,O=C(N/N=C/c1ccc(Cl)o1)c1[nH]c2ccc(Br)cc2c1-c1ccccc1,26.3% (inactive)
4,O=C(c1ccc(Cl)cc1)C1[C@H](c2ccccc2Cl)[C@@H](c2ccccc2)NC12C(=O)Nc1ccc(Br)cc12 (stereo not given in full),-47.3% (active)
5,Cc1ccc(C(=O)Nc2cc(-c3ccccc3)cc(C(F)(F)F)c2)cc1C#Cc1cnc2cccnn12,102% (inactive)
6,c1n[nH]cc1-c1nc2ccc3cn[nH]c3c2c2c1CCCC2,86.8% (inactive)
7,COC(=O)c1cc(C(=O)CBr)n2c1ccc1c3ccccc3ccc12,82.8% (inactive)
8,Fc1ccc(N2CC(Cn3c(C(F)(F)F)cc4c(Cl)ncnc43)C2)c(F)c1,45.7% (inactive)
9,CC(=O)c1c2c(c3ccc4c5ccccc5ccc4n13)C(=O)c1ccccc1C2=O,92.9% (inactive)
10,CCOc1ccccc1NC(=O)N/C(N)=N/c1nc2ccccc2s1,35.9% (inactive)
11,NS(=O)(=O)c1ccc(Nc2nc(SCC(=O)c3ccc(F)cc3)nc3ccccc23)cc1,58.7% (inactive)
12,COc1ccc(NC(=O)NN2C(=O)c3ccccc3N(C)C2c2ccc(OC)cc2)cc1 (stereo not given),95.8% (inactive)
13,Cc1cc(C(NC(=O)C2CC3(CC(Nc4cccc5c4C(=O)N(C4CCC(=O)NC4=O)C5=O)C3)C2)c2ccc3c(c2)OC(F)(F)O3)c(O)c2ncccc12 (stereo not given),27.5% (inactive)
14,CCCCNC(=S)Nc1ccc(OCc2nc3ccc(Cl)cc3[nH]2)cc1,57% (inactive)
15,COc1ccc(C(=O)/C=C/c2ccc3c(c2)OCCO3)cc1S(N)(=O)=O,84.6% (inactive)
16,Cc1ccc(C2CC(c3ccc(NC(=S)Nc4ccccc4)cc3)=NN2c2ccc(S(N)(=O)=O)cc2)cc1 (stereo not given),45.6% (inactive)
17,CCCCC[C@@H]1C/C=C(\C)[C@@H](O)C(C)(C)C(=O)[C@@H](C)/C=C(\C)[C@@H]2C[C@H](O)C[C@](O)(CC(=O)O1)O2,82% (inactive)
18,COc1ccc(-c2nc3ccc(-c4nnc(SCc5ccccc5)o4)cc3[nH]2)cc1OC,46.7% (inactive)
19,Nc1cc2ccccc2c(=O)n1NC(=O)c1ccccc1,104% (inactive)
20,N#CC1=C(c2ccco2)Nc2c(c(-c3ccccc3)nn2-c2ccccc2)C12C(=O)Nc1ccc(Cl)cc12 (stereo not given),50.7% (inactive)
